Experimental data: PubChem BioAssay (EPA / NIEHS)
Records with an inconclusive call do not appear. Calls of active or inactive are those of the source. The calls were made as follows: active = hit-call score of the fitted dose curve at least 0.9, where 1 is the maximum; inconclusive = response in the unintended direction; inactive = score below 0.9.

molecular target: Peroxisome proliferator-activated receptor gamma (Homo sapiens) (UniProt P37231); assay: OT_PPARg_PPARgSRC1_0480: Odyssey Thera (OT) 8-hour Protein-Complementation Assay for Peroxisome Proliferator-activated Receptor Gamma / SRC-1 Co-activator (AID 2283387);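 also: nuclear to cytoplasmic split Venus YFP fluorescence ratio reporting PPARg SRC-1 interaction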
Method: OT_PPARg_PPARgSRC1_0480 is a cell-based assay that uses HEK293T, a human kidney cell line, with measurements taken at 8 hours after chemical dosing in a 384-well plate.OT_PPARg_PPARgSRC1_0480 is one of one assay component(s) measured or calculated from the OT_PPARg_PPARgSRC1_0480 assay. It is designed to make measurements of protein fragment complementation, a form of binding reporter, as detected with fluorescence intensity signals by Protein-fragment Complementation technology.Data from the assay component OT_PPARg_PPARgSRC1_0480 was analyzed into 1 assay endpoint. This assay endpoint, OT_PPARg_PPARgSRC1_0480, was analyzed in the positive analysis fitting direction relative to DMSO as the negative control and baseline of activity. Using a type of binding reporter, measures of receptor for gain-of-signal activity can be used to understand the binding at the pathway-level as they relate to the gene PPARG. Furthermore, this assay endpoint can be referred to as a primary readout, because the performed assay has only produced 1 assay endpoint. To generalize the intended target to other relatable targets, this assay endpoint is annotated to the nuclear receptor intended target family, where the subfamily is non-steroidal.
The OT PPARg/SRC-1 assay assessed receptor-chemical interactions using a rapidly maturing, intensely fluorescent mutant of YFP known as Venus, rationally dissected into two separate fragments. The fragments were obtained as follows: first, fragments coding for YFP1 and YFP2 (corresponding to amino acid residues 1-158 and 159-239 of the full length YFP, respectively) were generated by oligonucleotide synthesis (Blue Heron Biotechnology), and then PCR mutagenesis was used to generate the mutant fragments IFP1 and IFP2. Fusion constructs were transfected into HEK293T cells with a (Gly4Ser)2 linker between the PPARg/SRC-1 and YFP fragment genes to facilitate complementation when interacting proteins bring fragments into close proximity. The construct is transiently transfected in HEK293T cells 48 hours prior to treatment with test compounds. Cells are seeded into optical quality 384-well poly-D-lysine coated plates in MEM alpha medium (Invitrogen) supplemented with 10 percent FBS (Gemini Bio-Products) 1 percent penicillin and 1 percent streptomycin, and grown in 37C incubator equilibrated to 5 percent CO2. Cells are allowed to adhere for 24 hours prior to treatment with compounds of interest or controls for 8 hours. Cells are fixed in 4 percent formaldehyde and stained with Draq5 (BioStatus) to identify cells and subcellular compartment boundaries prior to signal detection. 8 Images per well were acquired on an Evotec Opera at 2 wavelengths (488 and 635nm), and the ratio of fluorescence in the nucleus relative to fluorescence in the cytoplasm (N/C Ratio) in the 488nm channel was calculated for a minimum of 350 cells per image.

Sequence of Peroxisome proliferator-activated receptor gamma (Homo sapiens) (P37231 whole entry, looked up, the tested form may be a part): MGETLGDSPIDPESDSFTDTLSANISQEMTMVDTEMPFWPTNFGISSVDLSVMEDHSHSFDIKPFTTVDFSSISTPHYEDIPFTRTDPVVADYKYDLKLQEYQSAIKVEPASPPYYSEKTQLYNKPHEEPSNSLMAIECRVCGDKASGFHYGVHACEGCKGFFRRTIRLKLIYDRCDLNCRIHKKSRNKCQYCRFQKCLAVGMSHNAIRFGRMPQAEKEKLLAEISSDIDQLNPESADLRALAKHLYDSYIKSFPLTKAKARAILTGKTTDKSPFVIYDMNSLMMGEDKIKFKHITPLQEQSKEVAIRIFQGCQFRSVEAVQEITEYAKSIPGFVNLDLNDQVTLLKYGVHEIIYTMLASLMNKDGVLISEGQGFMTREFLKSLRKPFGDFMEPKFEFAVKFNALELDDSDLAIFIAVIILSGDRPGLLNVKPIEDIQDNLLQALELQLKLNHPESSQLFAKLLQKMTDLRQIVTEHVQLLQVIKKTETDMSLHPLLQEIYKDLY

SMILES | outcome
CCCCCCC(C)O (stereo not given) | inactive
Cc1cccc(C)c1 | inactive
CC12CCC(C1)C(C)(C)C2O (stereo not given) | inactive
O=Cc1ccccc1O | inactive
CCCC1CCC(=O)CC1 | inactive
c1ccc(OCCOc2ccccc2)cc1 | inactive
CCC(C)(C)C1CCC(=O)CC1 | inactive
[O-]/[N+](=N\O)c1ccccc1 | inactive
COC(=O)c1cccc(C(=O)OC)c1 | inactive
C=CC(O)CCCCC (stereo not given) | inactive
CC(=O)c1ccc(O)cc1 | inactive
C[C@]12CC[C@@H]3c4ccc(O)cc4CC[C@H]3[C@@H]1CC[C@@H]2O | inactive
CC(CCO)CC(C)(C)C (stereo not given) | inactive
c1ccc2scnc2c1 | inactive
COc1ccc2[nH]cc(CCNC(C)=O)c2c1 | inactive
CCc1cccc(O)c1 | inactive
CCCCCCOc1ccc(O)cc1 | inactive
C=C(C)C(N)=O | inactive
CCCO | inactive
CC(C)(C)c1ccc(S)cc1 | inactive

SMILES | outcome
CCC(=O)OC(C)(C)C1CC=C(C)CC1 (stereo not given) | inactive
CCNC(=S)NCC | inactive
COc1cc(OC)c2ccc(=O)oc2c1 | inactive
CCCCCC(=O)O[C@]1(C(C)=O)CC[C@H]2[C@@H]3CCC4=CC(=O)CC[C@]4(C)[C@H]3CC[C@@]21C | inactive
CCCCOCCOCCO | inactive
CCCCN(CCCC)CCCCCCN(CCCC)CCCC | inactive
CC(C)N(c1ccccc1)C(C)C | inactive
CCCCCCCCCO | inactive
CC(=O)Oc1c(C)c(C)c2c(c1C)CC[C@@](C)(CCC[C@H](C)CCC[C@H](C)CCCC(C)C)O2 | inactive
c1coc(CNc2ncnc3nc[nH]c23)c1 | inactive
CCCC[N+](C)(CCCC)CCCC | inactive
C=C(C)C(=O)OCCC(C)OC(=O)C(=C)C (stereo not given) | inactive
C1=COCCC1 | inactive
Cc1cccc(O)c1 | inactive
CC(C)(C)c1cccc(O)c1 | inactive
CCCCC(CC)COCCO (stereo not given) | inactive
O=C(c1ccc(OCCN2CCCCC2)cc1)c1c(-c2ccc(O)cc2)sc2cc(O)ccc12 | inactive
COc1ccc(OC)cc1 | inactive
O=C1OC2(c3ccc(O)cc3Oc3cc(O)ccc32)c2ccccc21 | inactive
CC(=O)Nc1cc(S(=O)(=O)O)cc2cc(S(=O)(=O)O)c(N=Nc3ccccc3)c(O)c12 | inactive
